Results reported in PubChem BioAssay (NCATS).
Values joined by “and” are separate entries in the source; they are usually repeats but may differ in a detail not shown here. Equal entries are not always repeated. Results filed as inconclusive are left out. Active and inactive are the calls of the source. Unless noted, calls follow the shape of the dose curve; as a rule, active = well fitted curve in the direction sought with a large enough effect; inconclusive = small, poorly fitted or top-dose-only effect, or another doubt; inactive = no such curve, though single readings can be large; an effect the other way counts as inactive or inconclusive.

Tests used:
[1] = AP1 Signaling Pathway (AID 357; active = well fitted curve in either direction with a large enough effect, not every such curve was filed as active;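 also: ME-180 reporter cells stimulated with EGF at its EC50 level; % is scaled to controls: 0 for no effect and ±100 for the full control effect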); conditions: ME-180 AP-1-bla reporter, EGF-induced, beta-lactamase ratio, 5 h
Outline: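 First, ME-180 AP-1-bla cells were cultured overnight at 37 °C in low-serum Opti-MEM. Next, titrated compounds with EC50 EGF were incubated 5 hours. Finally, CCF4 was added for 2.5 hours and the 460/530 nm ratio recorded.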

[2] = target: Cytochrome P450 1A2 (Homo sapiens) (UniProt P05177); assay: p450-cyp1a2 (AID 410; calls by dose curve; also: potency is read from the fitted curve at half-maximal effect); conditions: recombinant CYP1A2, luciferin-ME demethylation, luminescence; series mostly up to 57 µM
Outline: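 Luminescent demethylation readout: Luciferin-ME (100uM, equal to Km) turned over by 20nM CYP1A2 for 60 min at room temperature after NADPH regeneration addition, following 10 min compound preincubation. Normalization used 57 uM furafylline as full inhibition.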

[3] = Stat Signaling Pathway (AID 446; active = well fitted curve in either direction with a large enough effect, not every such curve was filed as active;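 also: ME-180 cervical cancer cells given 40 pM IL-6 alongside compound; SIE-controlled beta-lactamase reporter measured as 460/530 nm FRET emission ratio; % is scaled to controls: 0 for no effect and ±100 for the full control effect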); conditions: ME-180 (cervical carcinoma) SIE beta-lactamase reporter, IL-6 stimulated, 5 h
Outline: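 FRET read-out (405 nm excitation, 460/530 nm emission) of a beta-lactamase reporter under a STAT-inducible element in ME-180 cervical carcinoma cells. Cells with compound receive 40 pM IL-6 for 5 h. Values are normalised to AC90 stimulation and AC90 JAK-inhibitor controls.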

[4] = target: Glucocorticoid receptor (Homo sapiens) (UniProt P04150); assay: GR-GFP Redistribution (AID 450;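 active = compounds whose dose series gives a full or clear partial fitted curve of increased nuclear translocation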; also: potency is read from the fitted curve at half-maximal effect); conditions: U2OS GR-GFP nuclear translocation, laser cytometry, 2 h
[5] = target: Glucocorticoid receptor (Homo sapiens) (UniProt P04150); assay: GR-EFC Redistribution (AID 451; calls by dose curve; also: potency is read from the fitted curve at half-maximal effect); conditions: CHO-K1 GR-EFC translocation, beta-gal luminescence, 2 h
Outline: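 Translocation of GR-ED fusion to nuclear EA restores b-gal, read by luminescence after 1 h room-temperature detection. Engineered CHO-K1 biosensor cells, 1,000/well, exposed 2 h at 37 C to titrations up to 46 uM final.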

[6] = target: Mitogen-activated protein kinase 10 (Mus musculus) (UniProt Q61831); assay: JNK3 AlphaScreen Assay (AID 530; active = well fitted curve in either direction with a large enough effect, not every such curve was filed as active;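 also: kinase came from lysate of stimulated human HepG2 cells; signal reports phosphorylation of biotinylated GST-cJun 1-79 at Ser73 with 10 µM ATP; % is scaled to controls: 0 for no effect and ±100 for the full control effect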); conditions: JNK3 lysate, c-Jun phosphorylation; series mostly up to 57.1 µM
Outline: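 qHTS titrations with 15 min compound pre-incubation before adding ATP (10 uM final). Read-out: AlphaScreen of Ser73-phosphorylated biotin-GST-cJun using HepG2 lysate JNK3 activated by IL-1β and TNFα.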

[7] = target: 3',5'-cyclic-AMP phosphodiesterase 4B (Homo sapiens) (UniProt Q07343); assay: qHTS Assay for Inhibitors of PDE-IV (AID 607; active = well fitted activation curve with a large enough effect in the main read-out, with a control signal flat, not every such curve was filed as active; also: % of control where 0% means no effect); conditions: HEK293 ACTOne CNG channel cells, membrane potential fluorescence; series mostly up to 22.9 µM
Outline: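 Cell-based read-out of cAMP via a modified cyclic nucleotide-gated channel and membrane potential dye (535/590 nm) in HEK293 cells expressing PDE4 endogenously. Compounds tested up to 22.9 uM final; 100 uM RO 20-1724 reference.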

[8] = target: Guanine nucleotide-binding protein G(i) subunit alpha-1 (Homo sapiens) (UniProt P63096); assay: qHTS Assay for Inhibitors of RGS12 GoLoco Motif Activity (Green Fluorophore) (AID 879); conditions: Galphai1/FITC-RGS12 GoLoco peptide, fluorescence polarization; series mostly up to 57.1 µM;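 also: 0% = labeled peptide with Gαi1 and full inhibition = labeled peptide alone without protein; negative values mean loss of peptide binding seen as reduced polarization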
Outline: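 A drop in FITC polarization marked displacement of the FITC-tagged RGS12 GoLoco peptide (10 nM) from Gαi1 (50 nM). Compounds were incubated 10 min at room temperature in Tris pH 7.5 buffer containing 150 mM NaCl, 0.1 mM GDP and 0.05% NP40; unlabeled peptide titration served as control.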

[9] = target: Cytochrome P450 3A4 (Homo sapiens) (UniProt P08684); assay: qHTS Assay for Activators of Cytochrome P450 3A4 (AID 885); conditions: recombinant CYP3A4, Luciferin-PPXE luminescence, 60 min; series mostly up to 57.1 µM; also: nearly all actives have a fitted effect of over 65% in size
Outline: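 Luminescent readout of luciferin formed from 25 uM Luciferin-PPXE (KM level) by 20 nM CYP3A4 in 200 mM KPO4, with 60 min NADPH-driven reaction at room temperature after 10 min compound exposure. Ketoconazole (57 uM) defined 100% inhibition.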

[10] = target: Cytochrome P450 2D6 (Homo sapiens) (UniProt P10635); assay: qHTS Assay for Inhibitors and Substrates of Cytochrome P450 2D6 (AID 891); conditions: recombinant CYP2D6, luciferin-ME EGE luminescence; series mostly up to 57.1 µM; also: potency is read from the fitted curve at half-maximal effect; nearly all actives have a fitted effect of over 60% in size
Outline: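 Luminescent read-out of luciferin formed by 5 nM human CYP2D6 demethylating 30 uM Luciferin-ME EGE (Km level) over 60 min at room temperature after NADPH regeneration addition. Data normalized to full inhibition by 1.43 uM quinidine.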

[11] = target: Cytochrome P450 2C19 (Homo sapiens) (UniProt P33261); assay: qHTS Assay for Inhibitors and Substrates of Cytochrome P450 2C19 (AID 899); conditions: recombinant CYP2C19, luciferin-H EGE luminescence; series mostly up to 57.1 µM; also: potency is read from the fitted curve at half-maximal effect; nearly all actives have a fitted effect of over 60% in size
Outline: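 Luminescence readout of luciferin formed from 10uM Luciferin-H EGE (KM level) by 5 nM CYP2C19 in 50mM KPO4. 60 min NADPH-driven reaction at 37C after 10 min compound preincubation; data scaled to 57uM ketoconazole inhibition.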

[12] = qHTS Assay for Identification of Small Molecule Antagonists for Thrombopoietin (TPO) Signaling Pathway (AID 918); conditions: TPO-dependent cell signaling reporter, antagonist mode; also: potency is read from the fitted curve at half-maximal effect; nearly all actives have a fitted effect of over 60% in size
Outline: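 Inhibition read as reduced luciferase luminescence after 24 h at 37 C in IL-3-deprived Ba/F3 cells carrying human TPO receptor and GPIIb-promoter reporter, stimulated with 26 pM TPO (final, its EC50) alongside compound.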

[13] = target: Muscarinic acetylcholine receptor M1 (Rattus norvegicus) (UniProt P08482); assay: qHTS Assay for Antagonists of Acetylcholine Muscarinic M1 Receptor: Kinetic Measurement of Intracellular Calcium Response (AID 943); conditions: M1-expressing cells, kinetic intracellular calcium fluorescence; series mostly up to 35.3 µM; also: potency is read from the fitted curve at half-maximal effect; nearly all actives have a fitted effect of over 75% in size
Outline: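 Antagonism measured as reduction of carbachol-evoked (EC80, 100 nM final) calcium flux in rat M1-CHO cells after 10 min compound exposure. Fluo-4 signal read kinetically; ratio of maximal to basal fluorescence.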

[14] = target: Pyruvate kinase (Leishmania mexicana) (UniProt Q27686); assay: qHTS Validation Assay for Inhibitors of Leishmania Mexicana Pyruvate Kinase (AID 945);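 also: 0% = DMSO only neutral control wells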; conditions: purified L. mexicana pyruvate kinase, enzyme activity, E451W mutant enzyme; series mostly up to 57.5 µM
Outline: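 Pyruvate kinase activity of E451W LmPYK (0.2 nM) was followed as ATP output after 1 h at room temperature with 0.5 mM PEP and 0.1 mM ADP, detected by PKLight luminescence.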

[15] = target: Pyruvate kinase PKM (Homo sapiens) (UniProt P14618); assay: qHTS Assay for Activators of Human Muscle Pyruvate Kinase (AID 954; active = well fitted curve in the direction sought with a large enough effect, not every such curve was filed as active;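 also: 0% = uninhibited enzyme and -100% = no enzyme or full thiadiazolimine inhibition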); conditions: purified human muscle pyruvate kinase, luciferase-coupled luminescence, 1 h; series mostly up to 57.5 µM
Outline: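 ATP production by PKM2 detected via luciferase luminescence after 1 h room-temperature reaction (0.1 nM enzyme, PEP at Km 0.5 mM, ADP 0.1 mM, pH 7.2 imidazole buffer). Inhibition scaled to no-enzyme control; activation referenced to 0.3 nM enzyme wells.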

[16] = target: Alpha-galactosidase A (Homo sapiens) (UniProt P06280); assay: Counterscreen for Glucocerebrosidase Inhibitors: qHTS Assay for Human alpha-Galactosidase at pH 4.5 (AID 992); conditions: purified enzyme, fluorogenic substrate; series mostly up to 76.9 µM; also: 0% is about no effect
Outline: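 Fluorogenic 1536-well qHTS at pH 4.5 (citrate, Tween-20): 2 nM enzyme, 80 uM 4-MU-alpha-galactoside, 20 min room temperature, NaOH/glycine stop. Titration 0.7 nM to 77 uM, data normalized to no-enzyme and full-activity controls, Hill-fitted AC50.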

[17] = target: alpha-glucosidase (Oryza sativa, rice) (UniProt Q653V4); assay: Counterscreen for Glucocerebrosidase Inhibitors: qHTS Assay for Rice alpha-Glucosidase at pH 5.0 (AID 997); conditions: rice alpha-glucosidase enzyme activity; series mostly up to 76.9 µM;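 also: 0% = full activity with enzyme and -100% = basal without enzyme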
Outline: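 Endpoint fluorogenic assay at pH 5.0: compounds (0.7 nM to 77 uM) titrated against 4 nM rice enzyme and 400 uM 4-MU-alpha-glucoside for 20 min at room temperature; NaOH/glycine stop, read ex 365/em 440 nm, Hill-fitted AC50.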

[18] = qHTS Assay for Lipid Storage Modulators (AID 1519; calls by dose curve; as to activity change, negative = inhibition: % is scaled to controls: 0 for no effect and ±100 for the full control effect); conditions: Drosophila S3 cells, BODIPY lipid droplet/cell ratio, laser cytometry, cells loaded with oleic acid
Outline: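 Cells seeded at 5,000 per well were treated with compounds over a concentration series and loaded with oleic acid (400 uM, as added). Lipid droplet fluorescence (488 nm excitation, 500-530 nm channel) was read by laser-scanning cytometry and normalized to 20 uM Triacsin C.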

[19] = target: Ubiquitin carboxyl-terminal hydrolase 1 (Homo sapiens) (UniProt O94782); assay: Inhibitors of USP1/UAF1: Pilot qHTS (AID 504865); conditions: purified USP1/UAF1, Ub-rhodamine cleavage fluorescence; series mostly up to 114 µM;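 also: rhodamine fluorescence freed from ubiquitin-rhodamine substrate followed over time; top concentration of the series differs between compounds; % is scaled to controls: 0 for no effect and ±100 for the full control effect; nearly all actives have a fitted effect of over 35% in size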
Outline: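 Enzyme-free wells gave the negative control, while test wells held 1nM USP1/UAF1 preincubated with compound for 15 min at room temperature. Ub-Rho at 150nM final started the reaction, and fluorescence at 480/540 nm was recorded kinetically.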

[20] = target: DNA dC->dU-editing enzyme APOBEC-3G (Homo sapiens) (UniProt Q9HC16); assay: qHTS for inhibitors of Vif-A3G interactions: Validation (AID 588379); conditions: Vif-A3G protein interaction assay; series mostly up to 46.1 µM; also: 0% is about no effect
Outline: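 Yellow fluorescence (Ex 488, Em 500-530) of Vif-coexpressing HeLa A3G-eYFP cells, scanned by Acumen cytometer, reports blocked A3G degradation. Cells plated at 700/well overnight at 37 deg C before compound addition, then a further overnight compound incubation at 37 deg C.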

[21] = tested on: Zika virus NS2B-NS3 protease; assay: Primary screen GU AMC qHTS for Zika virus inhibitors (AID 1347154); conditions: Zika NS2B-NS3 unlinked protease, AMC fluorogenic substrate; series mostly up to 54.1 µM;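 also: 0% = no-inhibitor control and -100% = no-enzyme control; nearly all actives have a fitted effect of over 70% in size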
Outline: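 Fluorogenic AMC-substrate cleavage by noncovalent NS2B-NS3 protease complex (25 nM, pH 8.0 Tris buffer with Tween 20) followed for 15 minutes at room temperature (~20% conversion). Percent inhibition from ex340/em450 signal change, fitted by 4-parameter Hill equation.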

[22] = Counterscreen qHTS for small molecule stabilizers of the endoplasmic reticulum resident proteome: GLuc-NoTag assay (AID 1508627); conditions: Gaussia luciferase NoTag secretion counterscreen, luminescence, thapsigargin 100 nM for final 4 h; series mostly up to 76.4 µM;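 also: 0% = thapsigargin alone and -100% = DMSO vehicle control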
Outline: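 Counterscreen line: SH-SY5Y-GLuc-NoTag cells, treated with compound 19 hr before a 4 hr, 100 nM thapsigargin calcium depletion. Secreted Gaussia luciferase in the medium was measured by luminescence after coelenterazine was added (0.07x final), with cells unlysed.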

[23] = Confirmatory qHTS for small molecule stabilizers of the endoplasmic reticulum resident proteome: Secreted ER Calcium Modulated Protein (SERCaMP) assay (AID 1508628); conditions: SERCaMP secreted luciferase ER calcium/proteostasis reporter; series mostly up to 76.3 µM; also: potency is read from the fitted curve at half-maximal effect; nearly all actives have a fitted effect of over 40% in size
Outline: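 Reporter secretion upon ER calcium depletion (100 nM thapsigargin, 4 h, 37C) is measured as medium luminescence with coelenterazine, after 16 h compound pretreatment of SH-SY5Y-GLuc-SERCaMP cells; primary at three concentrations up to 38.3 uM, follow-up at 11 (up to 76.6 uM).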

Chain of Cytochrome P450 2D6 (Homo sapiens) (P10635 whole entry, looked up): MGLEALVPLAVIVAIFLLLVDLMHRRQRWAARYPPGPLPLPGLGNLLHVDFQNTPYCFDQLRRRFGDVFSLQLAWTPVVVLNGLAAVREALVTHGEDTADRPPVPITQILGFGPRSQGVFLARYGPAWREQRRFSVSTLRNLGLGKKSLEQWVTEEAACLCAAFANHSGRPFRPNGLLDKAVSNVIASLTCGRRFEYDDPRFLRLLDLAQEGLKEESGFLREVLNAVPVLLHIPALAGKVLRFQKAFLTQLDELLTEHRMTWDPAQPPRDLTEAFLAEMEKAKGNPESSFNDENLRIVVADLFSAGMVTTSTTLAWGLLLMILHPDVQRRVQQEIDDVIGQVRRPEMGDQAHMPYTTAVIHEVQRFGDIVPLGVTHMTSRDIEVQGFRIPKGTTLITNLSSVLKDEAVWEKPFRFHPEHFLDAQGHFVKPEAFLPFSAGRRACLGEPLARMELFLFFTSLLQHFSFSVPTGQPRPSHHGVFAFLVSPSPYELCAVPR
Chain of Glucocorticoid receptor (Homo sapiens) (P04150 whole entry, looked up, the tested form may be a part): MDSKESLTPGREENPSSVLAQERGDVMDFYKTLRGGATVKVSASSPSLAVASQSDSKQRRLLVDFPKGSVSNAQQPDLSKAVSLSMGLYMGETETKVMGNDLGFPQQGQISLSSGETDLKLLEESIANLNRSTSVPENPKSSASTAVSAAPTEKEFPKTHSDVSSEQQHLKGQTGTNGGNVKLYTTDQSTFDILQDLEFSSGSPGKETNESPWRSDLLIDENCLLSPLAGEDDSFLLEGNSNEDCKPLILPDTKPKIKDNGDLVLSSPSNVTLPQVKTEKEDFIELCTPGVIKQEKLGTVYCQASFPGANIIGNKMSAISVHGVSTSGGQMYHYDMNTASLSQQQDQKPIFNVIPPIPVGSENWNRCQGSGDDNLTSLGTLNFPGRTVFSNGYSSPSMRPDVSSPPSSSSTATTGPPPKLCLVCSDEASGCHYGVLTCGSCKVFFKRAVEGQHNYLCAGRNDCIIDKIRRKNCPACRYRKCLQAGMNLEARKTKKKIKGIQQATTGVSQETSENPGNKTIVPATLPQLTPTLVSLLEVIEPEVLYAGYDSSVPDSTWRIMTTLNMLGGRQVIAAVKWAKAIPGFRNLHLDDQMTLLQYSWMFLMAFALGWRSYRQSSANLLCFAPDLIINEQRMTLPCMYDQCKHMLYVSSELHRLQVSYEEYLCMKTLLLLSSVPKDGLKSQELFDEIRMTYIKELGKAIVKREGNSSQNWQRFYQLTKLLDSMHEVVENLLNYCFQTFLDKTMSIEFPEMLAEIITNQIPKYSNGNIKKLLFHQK
Chain of Cytochrome P450 1A2 (Homo sapiens) (P05177 whole entry, looked up): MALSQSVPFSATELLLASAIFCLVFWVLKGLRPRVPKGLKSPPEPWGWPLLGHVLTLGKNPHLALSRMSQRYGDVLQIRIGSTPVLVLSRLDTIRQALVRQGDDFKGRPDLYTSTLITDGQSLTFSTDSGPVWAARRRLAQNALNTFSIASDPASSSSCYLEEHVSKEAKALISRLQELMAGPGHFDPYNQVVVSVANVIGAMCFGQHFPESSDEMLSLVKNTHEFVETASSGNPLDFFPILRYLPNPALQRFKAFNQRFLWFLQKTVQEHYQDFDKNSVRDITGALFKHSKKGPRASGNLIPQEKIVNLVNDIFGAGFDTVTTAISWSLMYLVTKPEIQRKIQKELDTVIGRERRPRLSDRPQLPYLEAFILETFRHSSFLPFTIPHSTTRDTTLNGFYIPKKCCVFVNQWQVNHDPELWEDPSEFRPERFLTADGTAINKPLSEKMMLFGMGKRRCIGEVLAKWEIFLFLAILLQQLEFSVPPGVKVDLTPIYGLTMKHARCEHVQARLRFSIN
Chain of 3',5'-cyclic-AMP phosphodiesterase 4B (Homo sapiens) (Q07343 whole entry, looked up): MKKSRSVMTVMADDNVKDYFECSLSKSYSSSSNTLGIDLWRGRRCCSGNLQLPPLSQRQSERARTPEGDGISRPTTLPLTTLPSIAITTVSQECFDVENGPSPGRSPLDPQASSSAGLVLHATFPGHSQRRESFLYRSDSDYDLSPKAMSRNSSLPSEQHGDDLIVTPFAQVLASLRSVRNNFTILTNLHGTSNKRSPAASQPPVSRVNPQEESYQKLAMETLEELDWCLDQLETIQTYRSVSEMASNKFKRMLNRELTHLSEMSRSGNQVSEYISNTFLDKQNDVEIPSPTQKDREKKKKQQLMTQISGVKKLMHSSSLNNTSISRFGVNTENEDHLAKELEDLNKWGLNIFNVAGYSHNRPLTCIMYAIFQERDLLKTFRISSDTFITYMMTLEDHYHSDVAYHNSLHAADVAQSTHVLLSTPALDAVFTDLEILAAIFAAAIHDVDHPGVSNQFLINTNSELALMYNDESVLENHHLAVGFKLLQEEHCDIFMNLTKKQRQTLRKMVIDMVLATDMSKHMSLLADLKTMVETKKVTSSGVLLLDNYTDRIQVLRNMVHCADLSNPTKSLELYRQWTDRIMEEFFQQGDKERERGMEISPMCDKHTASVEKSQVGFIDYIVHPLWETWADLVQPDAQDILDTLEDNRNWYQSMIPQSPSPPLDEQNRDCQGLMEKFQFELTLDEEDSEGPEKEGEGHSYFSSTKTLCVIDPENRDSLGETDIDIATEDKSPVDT
Chain of Cytochrome P450 3A4 (Homo sapiens) (P08684 whole entry, looked up): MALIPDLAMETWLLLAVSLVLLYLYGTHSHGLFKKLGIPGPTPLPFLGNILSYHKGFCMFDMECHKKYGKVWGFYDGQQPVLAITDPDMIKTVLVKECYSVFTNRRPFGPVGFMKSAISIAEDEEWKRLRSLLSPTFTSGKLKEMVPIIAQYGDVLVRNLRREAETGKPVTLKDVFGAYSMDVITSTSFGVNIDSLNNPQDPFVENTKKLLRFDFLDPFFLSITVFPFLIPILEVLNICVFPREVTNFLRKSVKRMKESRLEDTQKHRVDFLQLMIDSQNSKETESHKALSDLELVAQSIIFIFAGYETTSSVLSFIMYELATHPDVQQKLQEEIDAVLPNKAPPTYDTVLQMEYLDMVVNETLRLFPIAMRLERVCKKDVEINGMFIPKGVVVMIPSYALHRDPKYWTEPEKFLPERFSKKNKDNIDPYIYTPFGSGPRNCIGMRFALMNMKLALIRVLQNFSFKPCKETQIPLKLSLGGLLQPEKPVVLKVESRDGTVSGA
Chain of Alpha-galactosidase A (Homo sapiens) (P06280 whole entry, looked up): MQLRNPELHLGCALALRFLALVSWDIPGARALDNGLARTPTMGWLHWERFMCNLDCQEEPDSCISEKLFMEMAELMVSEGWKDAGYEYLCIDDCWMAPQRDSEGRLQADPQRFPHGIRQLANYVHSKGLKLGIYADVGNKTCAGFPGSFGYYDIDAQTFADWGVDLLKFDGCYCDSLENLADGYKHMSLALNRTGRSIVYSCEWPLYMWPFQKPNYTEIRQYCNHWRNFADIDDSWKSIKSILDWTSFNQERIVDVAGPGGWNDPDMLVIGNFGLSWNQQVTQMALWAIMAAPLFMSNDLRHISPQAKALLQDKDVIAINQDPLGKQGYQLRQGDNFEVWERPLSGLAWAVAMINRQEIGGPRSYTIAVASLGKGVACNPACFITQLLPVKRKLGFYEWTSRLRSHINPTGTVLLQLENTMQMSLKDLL
Chain of DNA dC->dU-editing enzyme APOBEC-3G (Homo sapiens) (Q9HC16 whole entry, looked up): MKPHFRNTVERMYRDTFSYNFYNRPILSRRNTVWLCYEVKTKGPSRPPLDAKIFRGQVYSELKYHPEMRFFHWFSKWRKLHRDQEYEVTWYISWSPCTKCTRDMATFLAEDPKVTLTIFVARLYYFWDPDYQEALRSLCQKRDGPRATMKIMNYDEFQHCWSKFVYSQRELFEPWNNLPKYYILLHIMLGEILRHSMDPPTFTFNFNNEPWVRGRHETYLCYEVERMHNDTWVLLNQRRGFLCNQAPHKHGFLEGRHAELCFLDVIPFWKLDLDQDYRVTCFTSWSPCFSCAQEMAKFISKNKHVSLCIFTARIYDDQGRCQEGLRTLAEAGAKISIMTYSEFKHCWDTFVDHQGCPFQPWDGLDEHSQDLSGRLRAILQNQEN
Chain of Cytochrome P450 2C19 (Homo sapiens) (P33261 whole entry, looked up): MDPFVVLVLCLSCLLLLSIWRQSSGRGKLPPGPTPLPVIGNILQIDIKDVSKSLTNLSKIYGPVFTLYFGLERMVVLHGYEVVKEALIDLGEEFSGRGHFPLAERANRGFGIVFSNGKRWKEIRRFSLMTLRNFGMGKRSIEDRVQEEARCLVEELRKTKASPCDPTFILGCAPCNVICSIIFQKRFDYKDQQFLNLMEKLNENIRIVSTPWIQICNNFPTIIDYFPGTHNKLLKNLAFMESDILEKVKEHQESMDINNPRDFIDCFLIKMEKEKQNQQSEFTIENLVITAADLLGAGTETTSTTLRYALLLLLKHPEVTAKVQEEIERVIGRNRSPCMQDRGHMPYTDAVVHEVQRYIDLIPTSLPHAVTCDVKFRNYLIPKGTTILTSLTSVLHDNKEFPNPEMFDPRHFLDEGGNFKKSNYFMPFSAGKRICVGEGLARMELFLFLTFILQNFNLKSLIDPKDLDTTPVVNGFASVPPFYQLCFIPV
Chain of Pyruvate kinase PKM (Homo sapiens) (P14618 whole entry, looked up): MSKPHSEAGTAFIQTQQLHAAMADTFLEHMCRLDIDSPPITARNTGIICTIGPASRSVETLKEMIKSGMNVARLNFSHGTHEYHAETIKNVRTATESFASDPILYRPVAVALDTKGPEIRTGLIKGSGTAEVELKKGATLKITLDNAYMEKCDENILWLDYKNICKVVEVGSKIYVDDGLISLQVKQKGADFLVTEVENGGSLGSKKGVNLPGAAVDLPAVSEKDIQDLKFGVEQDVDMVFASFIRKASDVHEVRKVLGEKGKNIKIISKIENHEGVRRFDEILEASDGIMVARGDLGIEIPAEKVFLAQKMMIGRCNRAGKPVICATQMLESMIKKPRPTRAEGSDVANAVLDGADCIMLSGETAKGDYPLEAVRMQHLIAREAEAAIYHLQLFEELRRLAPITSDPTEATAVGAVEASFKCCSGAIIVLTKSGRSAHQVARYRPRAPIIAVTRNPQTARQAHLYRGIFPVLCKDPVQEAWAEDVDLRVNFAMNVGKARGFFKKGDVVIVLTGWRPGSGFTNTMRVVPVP

CSc1ccc2c(c1)[C@H](N1CCN(C)CC1)Cc1ccccc1S2
active: Potency [2] 31.6 µM | Potency [10] 3.98 µM and 1.58 µM and 316 nM | Potency [11] 7.94 µM | Potency [12] 10 µM | Potency [13] 2.24 µM | Potency [23] 7.94 µM
-12.6%: max response ([18]; measured here: lipid channel max response)
inactive: activity change, negative = inhibition ([1]; at 17.2 µM (top of the series)) 22.7% | activity change, negative = inhibition ([1]; at 38 µM (top of the series)) 16% | activity, negative = inhibition ([3]; at 17.2 µM (top of the series)) -9.5% | activity, negative = inhibition ([3]; at 38 µM (top of the series)) -17.1% | Potency [4] > 46 µM and > 20.6 µM | Potency [5] > 46 µM and > 20.6 µM | Potency [6] | Potency [7] | outcome [8] | Potency [9] | Potency [14] | outcome [15] | outcome [16] | outcome [17] | activity change, negative = inhibition ([18]; at 25.7 µM (top of the series)) -1.54% | Potency [19] | Potency [20] | Potency [21] | Potency [22]
-9.42%: max response ([18]; measured here: cell count channel max response)
